Measured values reported in PubChem BioAssay (Tox21).
Results filed as inconclusive are left out. Active and inactive are the calls of the source. Unless noted, calls follow the shape of the dose curve; as a rule, active = well fitted curve in the direction sought with a large enough effect in the repeat runs; inconclusive = weak or mixed curves; inactive = no such curve, though single readings can be large; an effect the other way counts as inactive or inconclusive.

Tests used:
[1] = qHTS assay to identify small molecule agonists of the estrogen receptor alpha (ER-alpha) signaling pathway in the presence of an antagonist - cell viability counter screen (AID 1259386);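 also: series mostly up to about 92 µM; cells exposed to compounds for 22 h at 37 °C before the viability read; nearly all actives have a fitted effect of over 30% in size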
Method in brief: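 Cytotoxicity was measured in parallel with the ERE-luciferase agonist screen, in the same wells. The cells were VM7Luc4E2, which endogenously express ER-alpha, and treatment was with compounds plus 10.0nM ICI-182,780 for 22hr.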

[2] = molecular target: Progesterone receptor (Homo sapiens) (UniProt P06401); test: qHTS assay to identify small molecule antagonists of the progesterone receptor (PR) signaling pathway (AID 1346795; active = well fitted inhibition curve with a large enough effect in the signal ratio in the repeat runs, not every such curve was filed as active; the % refers to the signal ratio; also: potency is read from the fitted curve at half-maximal effect)
Chain of Progesterone receptor (Homo sapiens) (P06401 whole entry, looked up): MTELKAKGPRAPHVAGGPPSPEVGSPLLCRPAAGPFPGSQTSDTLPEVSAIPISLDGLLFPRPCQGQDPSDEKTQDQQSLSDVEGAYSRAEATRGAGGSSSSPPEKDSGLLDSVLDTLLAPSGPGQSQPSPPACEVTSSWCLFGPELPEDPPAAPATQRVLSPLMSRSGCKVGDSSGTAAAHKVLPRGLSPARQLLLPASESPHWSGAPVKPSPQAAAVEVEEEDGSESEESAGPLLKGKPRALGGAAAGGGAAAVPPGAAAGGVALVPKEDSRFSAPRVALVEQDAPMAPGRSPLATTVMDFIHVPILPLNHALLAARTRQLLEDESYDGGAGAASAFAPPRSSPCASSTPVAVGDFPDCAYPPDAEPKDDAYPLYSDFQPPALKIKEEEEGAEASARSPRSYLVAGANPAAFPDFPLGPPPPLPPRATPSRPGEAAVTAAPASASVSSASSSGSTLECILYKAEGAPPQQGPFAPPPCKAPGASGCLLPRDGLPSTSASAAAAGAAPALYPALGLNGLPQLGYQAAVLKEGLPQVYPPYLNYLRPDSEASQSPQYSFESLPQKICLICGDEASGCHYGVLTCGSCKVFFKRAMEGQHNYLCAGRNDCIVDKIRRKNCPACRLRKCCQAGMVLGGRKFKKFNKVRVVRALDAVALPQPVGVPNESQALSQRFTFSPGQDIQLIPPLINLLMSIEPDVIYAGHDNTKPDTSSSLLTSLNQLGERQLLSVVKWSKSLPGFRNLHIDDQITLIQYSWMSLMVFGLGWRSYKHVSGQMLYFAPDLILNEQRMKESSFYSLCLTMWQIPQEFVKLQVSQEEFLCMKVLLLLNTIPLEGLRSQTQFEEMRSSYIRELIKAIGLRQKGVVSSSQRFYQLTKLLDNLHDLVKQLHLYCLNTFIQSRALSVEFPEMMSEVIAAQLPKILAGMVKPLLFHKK
Method in brief: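 Antagonist mode with agonist R5020 at 1 nM final and 16 hr incubation at 37C. Reporter was beta-lactamase driven by UAS in HEK293T (PR-UAS-bla), 2% charcoal-stripped serum; signal from LiveBLAzer FRET substrate, 2 hr at room temperature.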

[3] = qHTS assay to identify small molecule antagonists of the progesterone receptor (PR) signaling pathway - cell viability counter screen (AID 1346798); also: series mostly up to about 92 µM; nearly all actives have a fitted effect of over 50% in size
Method in brief: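 Cytotoxicity read as CellTiter-Glo luminescence (30 min, room temperature) in the same wells as the beta-lactamase readout. HEK293T PR-UAS-bla cells in charcoal-stripped 2% FBS received compound and R5020, then 16 h at 37C, 5% CO2.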

[4] = qHTS assay to identify small molecule agonists of the progesterone receptor (PR) signaling pathway - cell viability counter screen (AID 1346799; calls by dose curve; also: nearly all actives have a fitted effect of over 45% in size)
Method in brief: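 Cytotoxicity measured by CellTiter-Glo luminescence (30 min, RT) in the same wells as the PR beta-lactamase agonist read. Those HEK293T cells had 16 h compound treatment at 37 C in 2% charcoal-stripped FBS medium.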

[5] = qHTS assay to identify small molecule antagonists of the TGF-beta/Smad signaling pathway - cell viability counter screen (AID 1346824); also: nearly all actives have a fitted effect of over 50% in size
Method in brief: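 SBE-bla HEK 293T cells were plated overnight at 37 C, then given compounds in DMSO plus TGF-beta1 (added as 0.25 ng/mL solution) for 5 hr. After the bla read, CellTiter-Glo was added to the same wells and luminescence read after 30 min at room temperature.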

[6] = qHTS assay to identify small molecule agonists of the TGF-beta/Smad signaling pathway (AID 1346859; active = well fitted activation curve with a large enough effect in the signal ratio in the repeat runs, not every such curve was filed as active; the % refers to the signal ratio; also: series mostly up to about 77 µM)
Method in brief: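 Fluorescence (ex 405 nm; em 460 and 530 nm) was read 2 h after LiveBLAzer FRET substrate at RT. The preceding compound treatment of overnight-plated SBE-bla HEK293T cells lasted 5 h at 37 C.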

[7] = molecular target: Thyrotropin-releasing hormone receptor (Homo sapiens) (UniProt P34981); test: qHTS assay to identify small molecule antagonists of the thyrotropin-releasing hormone receptor (TRHR) signaling pathway (AID 1346877; active = well fitted inhibition curve with a large enough effect in the repeat runs, not every such curve was filed as active; also: series mostly up to about 51 µM)
Chain of Thyrotropin-releasing hormone receptor (Homo sapiens) (P34981 whole entry, looked up): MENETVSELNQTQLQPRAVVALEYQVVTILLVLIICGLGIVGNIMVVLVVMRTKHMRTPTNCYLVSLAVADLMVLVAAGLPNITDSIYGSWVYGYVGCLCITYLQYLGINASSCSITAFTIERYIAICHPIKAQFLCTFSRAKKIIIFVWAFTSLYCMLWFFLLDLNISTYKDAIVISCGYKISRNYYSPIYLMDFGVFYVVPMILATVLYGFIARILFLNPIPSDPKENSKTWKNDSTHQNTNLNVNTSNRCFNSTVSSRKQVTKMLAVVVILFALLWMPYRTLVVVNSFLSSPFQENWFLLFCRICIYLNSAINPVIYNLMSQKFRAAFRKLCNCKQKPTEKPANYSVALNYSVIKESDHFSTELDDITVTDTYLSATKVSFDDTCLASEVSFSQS
Method in brief: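 Antagonism is measured as suppression of the calcium response to 1 nM TRH in TRHR-HEK293 cells that have been dye-loaded for 2 h at 37 °C after overnight plating. Each compound is tested at 15 concentrations in triplicate.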

[8] = molecular target: Thyrotropin-releasing hormone receptor (Homo sapiens) (UniProt P34981); test: qHTS assay to identify small molecule agonists of the thyrotropin-releasing hormone receptor (TRHR) signaling pathway (AID 1346891; calls by dose curve; also: series mostly up to about 58 µM)
Method in brief: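 Agonist-mode intracellular calcium readout: kinetic fluorescence over 3 min at 1 s intervals after compound addition to TRHR-HEK293 cells (18 h seeded, 2 h dye-loaded at 37 C). Fifteen concentrations, triplicates.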

[9] = qHTS assay to identify small molecule agonists of the TGF-beta/Smad signaling pathway - cell viability counter screen (AID 1346829); also: top concentration of the series differs between compounds; nearly all actives have a fitted effect of over 45% in size
Method in brief: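 CellTiter-Glo luminescence readout; SBE-bla HEK 293T cells, overnight plating, compound 5 hr at 37 C/5% CO2, then bla substrate 2 hr RT, then CellTiter-Glo 30 min RT.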

[10] = molecular target: Progesterone receptor (Homo sapiens) (UniProt P06401); test: qHTS assay to identify small molecule agonists of the progesterone receptor (PR) signaling pathway (AID 1346784; calls by dose curve; also: nearly all actives have a fitted effect of over 30% in size)
Method in brief: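 Agonist qHTS: compounds pinned onto 3,000 PR-UAS-bla HEK 293T cells per well in charcoal-stripped serum medium, 16hr at 37C, then beta-lactamase activity measured by LiveBLAzer FRET fluorescence after 2 hours at room temperature.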
% is scaled to controls: 0 for no effect and ±100 for the full control effect.

CC(C)NCC(O)COc1ccc(COCCOC(C)C)cc1 (stereo not drawn)
inactive: Potency [1] | Potency [2] | Potency [3] | Potency [4] | outcome [5] | outcome [6] | outcome [7] | outcome [8]

O=C(O)CCSSCCC(=O)O
inactive: Potency [1] | Potency [2] | Potency [3] | Potency [4] | outcome [5] | outcome [9] | outcome [6] | outcome [7] | outcome [8]

O=Cc1ccc(Cl)c(Cl)c1
inactive: Potency [1] | Potency [2] | Potency [3] | Potency [4] | outcome [5] | outcome [9] | outcome [6]

NS(=O)(=O)c1ccc(NC(=O)CCC(=O)O)cc1
inactive: Potency [1] | Potency [2] | Potency [3] | Potency [4] | outcome [5] | outcome [9] | outcome [6]

OCCN(CCO)c1cccc(Cl)c1
inactive: Potency [1] | Potency [10] | Potency [4] | outcome [5] | outcome [9] | outcome [6] | outcome [7] | outcome [8]

Cc1[nH]cnc1-c1ccc(Cl)cc1
inactive: Potency [1] | Potency [3] | outcome [5] | outcome [6] | outcome [7] | outcome [8]

O=S(=O)(O)c1cc(O)c2ccc(Nc3ccccc3)cc2c1
inactive: Potency [10] | Potency [2] | Potency [3] | Potency [4] | outcome [5] | outcome [9] | outcome [6] | outcome [7] | outcome [8]

O=C(O)c1cc(Cl)cc([N+](=O)[O-])c1Cl
inactive: Potency [1] | Potency [3] | Potency [4] | outcome [5] | outcome [9] | outcome [6] | outcome [7] | outcome [8]

CC1=C(C(=O)O)N2C(=O)[C@@H](NC(=O)[C@H](N)c3ccc(O)cc3)[C@H]2SC1
inactive: Potency [1] | Potency [4] | outcome [5] | outcome [9] | outcome [6]

CCCCCCCCCCCCCC
inactive: Potency [10] | Potency [2] | Potency [3] | Potency [4] | outcome [5] | outcome [9] | outcome [6] | outcome [7] | outcome [8]

NNc1nnc(NN)c2ccccc12
inactive: Potency [1] | Potency [4] | outcome [9] | outcome [6] | outcome [7] | outcome [8]

C=COCCOCCOCCOC=C
inactive: Potency [10] | Potency [2] | Potency [3] | Potency [4] | outcome [5] | outcome [9] | outcome [6] | outcome [7] | outcome [8]

CC(=O)CCCCn1c(=O)c2c(ncn2C)n(C)c1=O
inactive: Potency [1] | Potency [2] | Potency [4] | outcome [5] | outcome [9] | outcome [6] | outcome [7] | outcome [8]

Cc1ccc2ccc(Cl)cc2n1
inactive: Potency [10] | Potency [2] | Potency [3] | Potency [4] | outcome [5] | outcome [9] | outcome [6]

Cc1nc2n(c(=O)c1CCN1CCC(c3noc4cc(F)ccc34)CC1)CCC[C@H]2O
inactive: activity change, negative = cytotoxicity [1] -2.18% [at 19 µM] | activity change, negative = cytotoxicity [3] -12.9% [at 18.9 µM] | activity change, negative = cytotoxicity [4] -13.8% [at 19 µM] | viability change, negative = cytotoxic [5] 1.49% [at 15.8 µM] | activity change, negative = cytotoxicity [9] -1.25% [at 15.8 µM] | activation [6] 0.469% [at 15.8 µM] | activity, negative = inhibition [7] -5.29% [at 10.5 µM] | activation [8] -0.0294% [at 11.8 µM]

Cc1ccc(S(=O)(=O)O)c(C)c1
inactive: Potency [1] | Potency [3] | outcome [5] | outcome [6] | outcome [7] | outcome [8]

O=C(OCC(O)CO)c1ccccc1Nc1ccnc2c(C(F)(F)F)cccc12 (stereo not drawn)
inactive: Potency [1] | outcome [5] | outcome [9] | outcome [6] | outcome [7] | outcome [8]
active: Potency [2] 29.8 µM

CC(C)NCC(O)COc1cccc2[nH]ccc12 (stereo not drawn)
inactive: Potency [1] | Potency [3] | Potency [4] | outcome [5] | outcome [9] | outcome [6] | outcome [7] | outcome [8]

CCC(C)NC(N)=O (stereo not drawn)
inactive: Potency [1] | Potency [3] | Potency [4] | outcome [5] | outcome [9] | outcome [6] | outcome [7] | outcome [8]

COCCOC(=O)C1=C(C)NC(C)=C(C(=O)OC(C)C)C1c1cccc([N+](=O)[O-])c1 (stereo not drawn)
inactive: Potency [1] | Potency [3] | outcome [9] | outcome [6] | outcome [7] | outcome [8]
active: Potency [2] 10.6 µM

CO[C@@H]1[C@@H](OC(N)=O)[C@@H](O)[C@H](Oc2ccc3c(O)c(NC(=O)c4ccc(O)c(CC=C(C)C)c4)c(=O)oc3c2C)OC1(C)C
inactive: Potency [1] | Potency [3] | outcome [5] | outcome [9] | outcome [6] | outcome [7] | outcome [8]

O=C(O)c1cc(Br)c(O)c(Br)c1
inactive: Potency [10] | Potency [2] | Potency [3] | Potency [4] | outcome [5] | outcome [9] | outcome [6] | outcome [7] | outcome [8]

c1ccc2c(c1)ccc1c3ccccc3ccc21
inactive: Potency [1] | Potency [3] | Potency [4] | outcome [5] | outcome [9] | outcome [6] | outcome [7] | outcome [8]

COc1ccc2c(c1OC)C(=O)O[C@@H]2[C@H]1c2c(cc3c(c2OC)OCO3)CCN1C
inactive: Potency [10] | Potency [2] | Potency [3] | Potency [4] | outcome [5] | outcome [9] | outcome [6] | outcome [7] | outcome [8]
